Counter-ions that a name gives are not always drawn.

The test system of the assay is Haemophilus parainfluenzae. The experiment in a line: growth AUC normalised to DMSO control (fraction of control); higher = less growth inhibition, active = hit call of the paper. The note with it: 20 µM. The gist of the method: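 Three biological replicates were carried out, with OD578 read hourly for 24 h. Before inoculation at a starting OD578 of 0.01, pathogens were passaged anaerobically twice; plates were pre-reduced mGAM containing 20 μM compound and 1% DMSO, sealed with breathable membranes, and the Haemophilus parainfluenzae medium carried added hemin and NAD. Area under each growth curve was calculated by the trapezoidal rule up to the exponential-to-stationary transition and normalised to DMSO controls on the same plate.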
On to `Cc1c(N(C)C)c(=O)n(-c2ccccc2)n1C` [Amidopyrine], for which the “growth AUC normalised to DMSO control” value is 1.01 (inactive). The result for `COc1ccccc1O` [Guaiacol] reads 0.998 (inactive). With `CCN(CC)CCOC(=O)c1ccc(N)cc1` [Procaine hydrochloride], the “growth AUC normalised to DMSO control” value was 1 (inactive). The result for `CNC(=C[N+](=O)[O-])NCCSCc1csc(CN(C)C)n1` [Nizatidine] reads 0.993 (inactive); that for `CCC(=O)OCC(=O)[C@@]1(OC(=O)CC)[C@H](C)C[C@H]2[C@H]3[C@H]([C@@H](O)C[C@@]21C)[C@@]1(C)C=CC(=O)C=C1C[C@H]3Cl` [Alclometasone dipropionate], 1.02 (inactive); that for `CCN(CCCc1ccccc1)CCCc1ccccc1` [Alverine citrate salt], 0.925 (inactive).

As for `CC1(C)O[C@@H]2C[C@H]3[C@@H]4CCC5=CC(=O)CC[C@]5(C)[C@@]4(F)[C@@H](O)C[C@]3(C)[C@]2(C(=O)CCl)O1` [Halcinonide], the “growth AUC normalised to DMSO control” value was 1 (inactive). On to `OCCN1CCN(CC/C=C2/c3ccccc3Sc3ccc(Cl)cc32)CC1` [Zuclopenthixol dihydrochloride], for which the “growth AUC normalised to DMSO control” value is 0.916 (inactive).

Regarding `CCN(CC)C(=O)Nc1ccc(OCC(O)CNC(C)(C)C)c(C(C)=O)c1` (stereo unspecified) [Celiprolol hydrochloride], the “growth AUC normalised to DMSO control” value was 0.991 (inactive). For `CC12CC3CC(C)(C1)CC(N)(C3)C2` [Memantine hydrochloride] the value was 0.986 (inactive).

Take `Nc1cc(-c2ccncc2)c[nH]c1=O` [Amrinone]: the “growth AUC normalised to DMSO control” value was 1.09 (inactive).

Values taken from the supplement of paper PMC12350171.
